Rows were chosen to be rich in hits. Some 12% of all compounds tested hit in one or more screens of this group.
HCV inhibitor: qHTS Assay for Inhibitors of Hepatitis C Virus (HCV); Huh7.5.1 HCVcc-Cre infection, luciferase reporter, 44 h; Potency, µM (series often up to 41.8 µM), inactives show at the highest dose activity change, negative = inhibition, usual class: inhibitors; hit rate 3.4% among 340,000; further: on the % scale 0 is the no-effect control and ±100 the full control effect
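Cells (1,000/well) were plated 4 h before compound, then infected with HCVcc-Cre virus (~0.5 moi). After 44 h further culture, infection was read as luciferase luminescence following a 15 min substrate incubation at room temperature.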
SARS PLpro yeast: qHTS of Yeast-based Assay for SARS-CoV PLP; hit rate 0.19% among 330,000; S. cerevisiae expressing SARS-CoV PLpro, growth rescue; Potency, µM (titrated, usually from 32.9 µM), for inactives: at the top dose activity, positive = growth rescue, actives largely listed as activators; AID 485353, 2010; calls by dose curve; further: 0% is about no effect; nearly all actives have a fitted effect of over 55% in size
Pf growth 48h: Primary qHTS for delayed death inhibitors of the malarial parasite plastid, 48 hour incubation. P. falciparum luciferase growth in erythrocytes, 48 h. Potency, µM (series often up to 28.7 µM), without a hit: top-dose activity change, negative = inhibition, hits mostly inhibitors. hit rate 5.9% among 310,000. AID 504832, 2011; further: on the % scale 0 is the no-effect control and ±100 the full control effect
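Compounds are pin-transferred into medium, infected erythrocytes (2% hematocrit, 0.1% parasitemia final) are added, and plates sit one parasite generation at 37 C in 5% CO2. Detection reagent is then added and luminescence measured.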
AMA1-RON2 inh: qHTS for Inhibitors of AMA1-RON; Towards Development of Antimalarial Drug Lead: Primary Screen; AlphaScreen AMA1-biotinylated RON2 peptide binding; hit rate 0.2% among 360,000; AID 720542, 2013; Potency, µM (series often up to 58.2 µM), for the others: top-dose activity change, negative = inhibition, most hits filed as inhibitors; Plasmodium falciparum AMA1 (3D7) - RON2 peptide interaction;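 further: 0% = vehicle wells and -100% = peptide control; nearly all actives have a fitted effect of over 45% in size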
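AMA1 (3D7) with his tag at 25 nM final met compounds first, then biotinylated RON2 peptide at 25 nM; detection used donor plus acceptor beads, 10 µg/mL apiece, read by AlphaScreen after 30 min at room temperature.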
NS1 inh: qHTS Assay for Inhibitors of Influenza NS1 Protein Function; hit rate 0.4% among 270,000; Potency, µM (titrated, usually from 46.1 µM), without a hit: at the top dose activity, positive = more growth; calls by dose curve; further: actives are rising curves; nearly all actives have a fitted effect of over 50% in size
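Growth recovery, yeast-based: influenza A NS1 expressed in S. cerevisiae causes slow growth, and suppressors are detected by OD600. The parent strain without NS1 is used as positive control.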
Pf growth 96h: Primary qHTS for delayed death inhibitors of the malarial parasite plastid, 96 hour incubation; P. falciparum luciferase reporter growth, 96 h; Potency, µM (series often up to 28.7 µM), for the others: top-dose activity change, negative = inhibition, actives largely listed as inhibitors; hit rate 6.9% among 320,000; further: on the % scale 0 is the no-effect control and ±100 the full control effect
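Infected RBCs, 2% Hct / 0.05% parasitemia final; luciferase-reporter P. falciparum; cpd 96 h, 37 C, 5% CO2; luciferase detection reagent; luminescence.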
Starred values were filed as active, the others as inactive; ? = inconclusive; . = no result given; [ ] = another dose, or the depositor's remark. Unless noted, the call rests on the fitted dose curve; in most records, active means well fitted curve in the direction sought with a large enough effect; inconclusive means small, poorly fitted or top-dose-only effect, or another doubt; inactive means no such curve, though single readings can be large; an effect the other way counts as inactive or inconclusive. Potency means the concentration at half of the fitted maximal effect.

SMILES | HCV inhibitor | SARS PLpro yeast | Pf growth 48h | AMA1-RON2 inh | NS1 inh | Pf growth 96h
COCCNC(=O)CN(Cc1ccc(Cl)cc1)S(C)(=O)=O | 4% | -2% | 15% | 18% | -3% | .
O=C(N[C@@]1(C(=O)O)C[C@@H]1c1ccccc1)c1ccccc1 | . | . | . | . | -5% | .
CC1CCN(c2c(NCC3CCC(C(=O)N4CCc5ccccc5C4)CC3)c(=O)c2=O)CC1 (configuration not stated) | 7% | 2% | . | -2% | 4% | -18%
COc1ccc(Cl)cc1S(=O)(=O)NC(C)c1cnn(-c2ccccn2)c1C (configuration not stated) | . | . | . | 5% | . | .
O=C1c2ccccc2C(=O)N1c1cccc(-c2csc(Nc3ccc4c(c3)OCO4)n2)c1 | -1% | 15% | 18% | . | 29% | 10µM*
CCOC(=O)c1[nH]c(COC(=O)c2ccccc2NC(=O)c2ccco2)c(C(=O)OCC)c1C | ? | -3% | 12µM* | -6% | 1% | ?
CCN(CC)CCOC(=O)C(O)(c1ccccc1)c1ccccc1 | 11% | 3% | 7% | 11% | -12% | -1%
Cc1ccc(S(=O)(=O)NC(C)c2ccccc2)cc1[N+](=O)[O-] (configuration not stated) | -5% | 3% | 16% | -3% | 3% | 12µM*
O=C(O)CCCn1cc(NC(=O)COc2cc(F)ccc2[N+](=O)[O-])cn1 | 19% | 1% | ? | -3% | 5% | ?
CCC1CCCCN1CCCNC(=O)c1cc2c(=O)oc3ccc(C)cc3c2s1 (configuration not stated) | 13µM* | 1% | ? | 4% | 12% | 99%
NC(=O)CCn1c(C(=O)c2cc(Cl)c(N)c(Cl)c2)c2ccccc2[n+]1[O-] | 6% | -1% | ? | 43% | -4% | 10µM*
CC1CCN(C(=O)c2cc3nc(-c4ccccc4)cc(-c4ccccc4)n3n2)CC1 | ? | -26% | . | 40% | 8% | 6.6µM*
CC(C)NC(=O)C1C(c2ccc(C(F)(F)F)cc2)=Nc2ccccc2N1C(=O)c1cc2ccccc2[nH]1 (configuration not stated) | . | . | . | 5% | . | .
Cc1cccc(C)c1N1CCN(C(=O)Cn2cncn2)CC1 | 24% | -5% | -13% | -5% | . | 9%
NC(=S)Cc1nc(-c2ccc(Cl)cc2)cs1 | 11µM* | -3% | 30% | 70% | . | ?
CCC(C(=O)OC(C)C(=O)Nc1ccc(Cl)cn1)c1ccccc1 (configuration not stated) | -15% | -2% | 1% | 5% | -11% | 15%
Nc1nc2cc(Cl)ccc2cc1C(=O)NCCCc1ccccc1 | . | . | . | 2% | . | .
Cc1cc(C)cc(NC(=S)Nc2ccc(Cl)c(Cl)c2)c1 | -17% | -4% | 13µM* | 55% | -68% | 13%
CC1(C)CC(=O)C(C=NCCN2CCN(C3CC(=O)N(c4ccc(Cl)c(Cl)c4)C3=O)CC2)=C(O)C1 (configuration not stated) | 4% | -6% | 15% | 81% | -49% | 2%
CCOC(=O)c1c(-c2ccccc2)oc2ccc(O)c(CN3CCCC3)c12 | -24% | 4% | 1.9µM* | 14% | -16% | 1µM*
COc1ccc(C2(CNC(=O)c3ccccc3[N+](=O)[O-])CCOCC2)cc1 | 15% | 0% | 17% | -21% | ? | 45%
Cc1cc(NC(=O)CCc2ccc(S(=O)(=O)N3CCOCC3)cc2)n(-c2ccccc2)n1 | -23% | 3% | 13µM* | -17% | -11% | ?
O=C(Nc1ccc2[nH]c3c(c2c1)CCCC3)c1ccco1 | 13µM* | 1% | 3.7µM* | -2% | -36% | ?
CC(=O)N/C(=C/c1ccc2c(c1)OCO2)C(=O)NCc1ccccc1 | 25% | -1% | 13% | -4% | 0% | -12%
O=C(COc1ccc(Cl)cc1)N(c1ccc(Cl)cc1)C1CN2CCC1CC2 (configuration not stated) | 25µM* | -2% | 0% | 0% | 1% | ?
SMILES | HCV inhibitor | SARS PLpro yeast | Pf growth 48h | AMA1-RON2 inh | NS1 inh | Pf growth 96h
CCCCCCc1ccc(N2C[C@H](CCCCC)[C@@H](CC(=O)NCc3ccc(OC)cc3)C2=O)cc1 | 12% | 2% | ? | -4% | 16% | ?
COc1ccc(C(=O)NNC(=O)C2CC=CCC2)cc1 (configuration not stated) | -5% | -7% | 59% | 24% | 13% | 2.3µM*
Cc1ccc(S(=O)(=O)N(Cc2ccc([N+](=O)[O-])cc2)C(=O)N2CCN(C)CC2)cc1 | 25% | . | 20% | -6% | . | 15%
COc1ccc(CCNC(=O)c2ccc(CNc3nc(=S)[nH]c4ccccc34)cc2)cc1OC | 10µM* | -1% | ? | 36% | 5% | -6%
O=C(NCc1nc2ccccc2[nH]1)C1=C[C@H](c2ccc3c(c2)OCO3)C[C@H](OCCCCO)O1 | ? | 0% | ? | 45% | -1% | 4.1µM*
COc1ccc2c(c1OC)C(=O)N1c3ccccc3SC21 (configuration not stated) | 20% | 3% | 226% | 4% | -7% | 121%
O=C(CSCc1ccccc1Cl)N/N=C/c1ccco1 | -5% | -2% | 16% | 6% | -6% | 13µM*
Cc1ccc(S(=O)(=O)NCCN=Cc2ccc(N(C)C)cc2)cc1 | 8% | -9% | 3% | 11% | -36% | 7.4µM*
C[C@@H](NC(=O)[C@@H]1Cc2ccccc2CN1C(=O)OC(C)(C)C)C(=O)NCc1ccco1 | 18% | 4% | ? | 3% | 11% | ?
COc1ccc(C)cc1NC(=O)c1sc2ncn(CC(=O)N3CCCCC3)c(=O)c2c1C | 4% | -5% | -2% | 15% | 10% | ?
CN(Cc1ccccc1)C1(CNC(=O)CCC(F)(F)F)Cc2ccccc2C1 | 9% | 8% | 28% | 9% | 13% | 15µM*
O=C(COc1ccc(Cl)cc1)N(c1ccccc1Cl)C1CN2CCC1CC2 (configuration not stated) | 10µM* | 0% | ? | -8% | 2% | ?
CCN(CC)S(=O)(=O)c1ccc(N2CCOCC2)c(NC(=O)CC(C)(C)C)c1 | -2% | 0% | ? | 5% | 2% | ?
C[C@H](CC(C#N)(c1ccccc1)c1ccccc1)N1CCCCC1 | . | . | . | . | -1% | .
COCCCNC(=O)N1c2ccccc2Sc2ccccc21 | 14% | 2% | 0% | 5% | -3% | 10%
Cc1ccc(S(=O)(=O)N2CCN(C(=O)CSc3nnc(C)s3)C2)cc1 | 9% | 5% | . | 20% | -1% | 4.1µM*
COc1cc(Cn2c(N)c(C#N)c3nc4ccccc4nc32)cc(OC)c1 | ? | 6% | ? | -4% | 1% | 2.3µM*
Cc1cc(OC(C)C(=O)NCC2CCC(C(=O)O)CC2)c2c(C)c(Cc3ccccc3)c(=O)oc2c1 (configuration not stated) | ? | 1% | ? | -1% | 11% | 10µM*

Screening data from PubChem BioAssay.
